The values that follow come from PubChem BioAssay (NCI).

Some test systems named below: BT-549 breast; MDA-MB-435 melanoma; SW-620 colon; MCF7 breast; HCT-116 colon; HCC-2998 colon; KM12 colon.
Holding throughout (assay): NCI-60 one-dose screen, 48 h (100 = growth as untreated, 0 = no growth, -100 = all killed)
Holding throughout (conditions): 10 µM unless noted

The structures appear in SMILES notation. This is part of a sample that, as a whole, favours compounds with a hit. Of some 83,000 tested, about 20% had one in any assay.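 Cell lines were cultured in 96-well plates, exposed to a single compound concentration, and assessed for percent growth 48 hours later.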 Unmarked numbers belong to inactive results. The source made the active and inactive calls. How the source made its calls: active means growth percent below 10; inactive means the rest.

With `COc1c(Cl)ccc2c(-c3nc4cc(Cl)c(F)cc4s3)cc(=O)oc12`, the growth in the assay on BT-549 breast is 107%; in the assay on MDA-MB-435 melanoma, 102%; with SW-620 colon it was 90.9%; with MCF7 breast, 96.2%; in the assay on HCT-116 colon it was 88.4%; in the assay with HCC-2998 colon it was 108%. In the assay on KM12 colon, the growth is 79.4%.

In the case of `Fc1c[c-]c(-c2ccccn2)c(F)c1.Fc1c[c-]c(-c2ccccn2)c(F)c1.[Cl][Pt+].[Cl][Pt+].c1ccc([PH+](C[PH+](c2ccccc2)c2ccccc2)c2ccccc2)cc1`, the growth was 15.8% with BT-549 breast; 5.73% (active) with MDA-MB-435 melanoma; 15.5% in the assay on SW-620 colon; 8.56% (active) in the assay with MCF7 breast; 8.2% (active) with HCT-116 colon; 22.4% with HCC-2998 colon. Besides, the growth in the assay on KM12 colon is 12.3%.

For `COc1ccc(/C=N/OCC(O)CNCc2ccccc2)cc1OC1CCCC1` (stereo unspecified), the growth with BT-549 breast was 90.9%; with MDA-MB-435 melanoma, 99.4%; with SW-620 colon, 103%; in the assay with MCF7 breast, 93.9%; in the assay on HCT-116 colon it was 95.2%; with HCC-2998 colon, 110%. The growth in the assay on KM12 colon is 104%.

With `O=C1Nc2ccc(Cl)cc2/C1=N/N=C(c1ccccc1)c1ccccc1`, the growth is 100% in the assay with BT-549 breast; 99.8% with MDA-MB-435 melanoma; 94.1% in the assay on SW-620 colon; 100% in the assay with MCF7 breast; 97.9% in the assay on HCT-116 colon; 102% in the assay on HCC-2998 colon. The growth in the assay on KM12 colon was 93.4%.

`O=S(=O)(Nc1ccc(Cl)c(Cl)c1)c1ccc(-c2cnc(C3CC3)o2)cc1`: the growth was 56.2% in the assay with BT-549 breast; -32.8% (active) with MDA-MB-435 melanoma; 12.8% with SW-620 colon; 17.9% with MCF7 breast; 26.1% with HCT-116 colon; 38.2% with HCC-2998 colon. The growth with KM12 colon is 20%.

In the case of `NC(=O)c1cc(Cl)ccc1NC(=O)COc1ccccc1`, the growth in the assay with BT-549 breast is 43.8%; with MDA-MB-435 melanoma it was -56.9% (active); in the assay with SW-620 colon, 35.3%; with MCF7 breast, 30.5%; in the assay on HCT-116 colon, 31.5%; in the assay on HCC-2998 colon, 83.1%. In the assay with KM12 colon, the growth is 38.3%.

Take `CCN(CC)c1ccc(/C=C(\C#N)c2cc3ccccc3[nH]2)cc1`: the growth with BT-549 breast is 69.5%; in the assay with MDA-MB-435 melanoma, 1.8% (active); in the assay with SW-620 colon, 23.3%; in the assay with MCF7 breast it was 23.7%; in the assay on HCT-116 colon, 31.5%; with HCC-2998 colon, 77.8%. Moreover, in the assay with KM12 colon, the growth is 21.7%.

For the compound `CCOC(=O)n1cc(C2=C(c3cn(C)c4ccccc34)COC2=O)c2ccccc21`, the growth is 26.8% with BT-549 breast; -22.2% (active) in the assay on MDA-MB-435 melanoma; 20.9% in the assay on SW-620 colon; 10.2% with MCF7 breast; 10.6% in the assay with HCT-116 colon; 16.5% in the assay on HCC-2998 colon. The growth with KM12 colon is 2.55% (active).

In the case of `Cc1ccccc1-n1nnc(C(=O)Nc2ccc(-c3ccccc3)cn2)c1C`, the growth was 50.7% [50 µM] with BT-549 breast; 23.8% [50 µM] with MDA-MB-435 melanoma; 69.3% [50 µM] with SW-620 colon; 24.3% [50 µM] in the assay on MCF7 breast; 31.3% [50 µM] with HCT-116 colon; 73.9% [50 µM] with HCC-2998 colon. For the same compound, the growth in the assay with KM12 colon was 53% [50 µM].

With `CCCCC1COc2cccc3c(SCC(=O)N(C)c4cccc5ccccc45)cc[n+]1c23` (stereo unspecified), the growth with BT-549 breast was 102%; in the assay with MDA-MB-435 melanoma, 103%; in the assay with SW-620 colon it was 105%; with MCF7 breast it was 91.7%; with HCT-116 colon, 82.5%; with HCC-2998 colon it was 90.3%. The growth in the assay with KM12 colon was 112%.

As to `O=c1c2c(=NCCN3CCCC3)cc3c(=O)n(CCCN4CCOCC4)c(=O)c4c(-c5ccc(CN6CCCC6)cc5)cc(c(O)n1CCCN1CCOCC1)c2c4-3`, the growth with BT-549 breast is -50.9% (active); in the assay on MDA-MB-435 melanoma it was -90.1% (active); in the assay with SW-620 colon it was -45.2% (active); in the assay with MCF7 breast, -34.8% (active); in the assay with HCT-116 colon, -23.8% (active); in the assay with HCC-2998 colon it was -63.7% (active). For the same compound, the growth with KM12 colon was -47.7% (active).

For the compound `COc1cc2cc(Oc3ccc(NC(=O)Nc4cccc(C(F)(F)F)c4)cc3)c(C)nc2cc1OCCN1CCCCC1`, the growth with BT-549 breast is 79.5%; in the assay on MDA-MB-435 melanoma it was -92.8% (active); in the assay on SW-620 colon, -82% (active); with MCF7 breast, -80.4% (active); in the assay with HCT-116 colon, -23.1% (active); in the assay with HCC-2998 colon, -50% (active). Also, in the assay with KM12 colon, the growth was -92.2% (active).

Regarding `CCCCC/C=C\C/C=C/CCCCCCCCNC(=O)Nc1ccc([N+](=O)[O-])cc1`, the growth in the assay on BT-549 breast was 109%; with MDA-MB-435 melanoma, 68.3%; in the assay with SW-620 colon, 31.6%; in the assay with MCF7 breast, 103%; in the assay on HCT-116 colon, 40%; in the assay with HCC-2998 colon it was 95.3%. Besides, the growth in the assay on KM12 colon was 23.9%.
